Bioassay records (PubChem BioAssay)
CYP2C19 act = activators of human cytochrome P450 2C19 | 96,000 tested, under 10 active | activation factor at 5 µM | recombinant CYP2C19, luciferin-H EGE luminescence; hits give high values; 0 = fully inhibited enzyme, 1 = untreated enzyme | P33261 | AID 1025;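 active = activation factor of at least 2 at 5 µM in the primary screen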;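 also: 0 = wells with 2.5 mM tranylcypromine and 1 = vehicle-only wells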
CYP2C19 inhib = blocks human cytochrome P450 2C19; CYP2C19 Supersomes, luciferin-H EGE luminescence, 30 min; 21% of 96,000 active; P33261; inhibition, % at 5 µM;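 active = CYP2C19 inhibition above a set limit at 5 µM in the primary screen, cut at about 50% in these data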;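 also: plate controls were negative control wells for no effect and 2.5 mM tranylcypromine positive control for full effect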
CYP2C9 act = increases human cytochrome P450 2C9 activity | P11712 | recombinant CYP2C9, luciferin-H conversion, luminescence; hits give high values; factor 1 = untreated enzyme, 0 = blocked | activation factor at 5 µM | 1.4% of 96,000 active;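 active = activation factor of 2 or more for CYP2C9 at a 5 µM dose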;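 also: 0 = sulfaphenazole-blocked wells and 1 = vehicle-only wells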
DAT uptake mod = human DAT dopamine uptake with cocaine, either direction; Q01959; LLC-PK1 hDAT cells, [14C]-dopamine uptake with cocaine IC80; actives deviate in either direction; B-score at 10 µM; 1.3% of 110,000 active; AID 449768;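 active = Z score or B-score, a plate-position-corrected score, falls beyond the plate's 99.7% confidence bounds, in either direction; inactive = both scores lie inside the 99.7% bounds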;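 also: scored against the spread of the other compound wells on the same plate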
Target sequence (Q01959 whole entry, looked up): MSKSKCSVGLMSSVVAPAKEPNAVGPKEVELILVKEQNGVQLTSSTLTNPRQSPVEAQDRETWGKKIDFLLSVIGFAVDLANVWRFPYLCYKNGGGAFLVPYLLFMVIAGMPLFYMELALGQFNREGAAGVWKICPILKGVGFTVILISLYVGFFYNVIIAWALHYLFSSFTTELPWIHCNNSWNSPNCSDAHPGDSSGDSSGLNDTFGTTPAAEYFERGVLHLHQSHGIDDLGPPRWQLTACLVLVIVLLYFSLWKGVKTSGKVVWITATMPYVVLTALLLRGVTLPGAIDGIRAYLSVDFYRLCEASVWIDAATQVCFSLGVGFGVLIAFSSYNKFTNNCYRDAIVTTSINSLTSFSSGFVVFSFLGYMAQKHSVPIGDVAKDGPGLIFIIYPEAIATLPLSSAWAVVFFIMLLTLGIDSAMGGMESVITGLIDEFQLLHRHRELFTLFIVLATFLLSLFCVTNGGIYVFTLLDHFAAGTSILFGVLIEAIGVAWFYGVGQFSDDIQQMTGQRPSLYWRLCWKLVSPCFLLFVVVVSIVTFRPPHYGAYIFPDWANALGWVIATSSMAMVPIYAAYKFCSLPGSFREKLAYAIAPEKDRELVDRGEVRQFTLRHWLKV
CYP2C9 inh = human CYP2C9 inhibition; P11712; CYP2C9 Supersomes, luciferin-H conversion, luminescence; inhibition, % at 5 µM; 20% of 96,000 active; AID 777;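 active = blocking of liver enzyme CYP2C9 beyond about 50% at 5 µM, limit read from the data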
D1 allo mod = allosterically modulates the human D1 dopamine receptor | AID 641 | HEK293 D1, CRE-luciferase, dopamine EC30 potentiation; actives deviate in either direction | P21728 | 5.9% of 58,000 active | B-score at 10 µM;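 active = luminescence count or its row- and column-corrected plate score outside the 99.7% band of the plate's sample wells, on either side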
D1 mod confirm = confirmation of human D1 dopamine receptor allosteric modulators | 88% of 2,200 active | AID 642 | HEK293 D1 CRE-luciferase, dopamine EC30 potentiation; hits give high values | luminescence at 10 µM | shares compounds with D1 allo mod;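 active = luminescence in either of two replicates above the same-plate mean plus 3 SD of the low-dose dopamine control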
D1 ag no DA = secondary test of D1 modulators: activity without dopamine. shares compounds with D1 allo mod. HEK293 D1 CRE-luciferase, luminescence, no dopamine; hits give high values. luminescence at 10 µM. 0.8% of 1,900 active. AID 646; in the data active = luminescence above about 3900
Isoprot counter = counter-screen for D1 modulators: isoproterenol response in HEK293 cells. calls only at 10 µM. shares compounds with D1 allo mod. HEK293 D1 CRE-luciferase, isoproterenol EC30 counter-screen. 63% of 2,200 active;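 active = luminescence in either replicate above plate mean of wells with a partly effective reference agonist dose plus 3 SD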;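 also: isoproterenol raises cAMP through native beta-adrenoceptor Gs so signal bypasses D1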
* marks the source's active call; other numbers are inactive results; i = inactive; · = no result shown; + = active, no number. A selection: hits, their analogues and other compounds. The true share with any hit is near 28%.

SMILES	CYP2C19 act	CYP2C19 inhib	CYP2C9 act	DAT uptake mod	CYP2C9 inh	D1 allo mod	D1 mod confirm	D1 ag no DA	Isoprot counter
CCOC(=O)N1CCC(NC(=O)c2ccc(CNS(=O)(=O)c3ccc(F)cc3)cc2)CC1	1	4	0.7	-0.044	33	0.65	·	·	·
CCOC(=O)c1sc(N)c(C(=O)OCC)c1COC(=O)C1CC(=O)N(Cc2ccco2)C1 (stereo unspecified)	0.1	91*	0	0.25	98*	6.1*	8580*	·	+
CCCCC(CC)COC1(c2ccccc2)OC(=O)c2ccccc21 (stereo unspecified)	0.7	28	0.5	0.048	46	·	·	·	·
CCCNc1nc2c(c(=O)[nH]c(=O)n2C)n1CCc1ccccc1	0.8	15	1	0.075	5	3.1*	8752*	1684	i
COc1ccc(-c2ccc3oc(-c4ccc(OC)cc4)c(C#CC4(O)CCCCC4)c3c2)cc1	·	·	·	-0.37	·	·	·	·	·
Cc1ccc2nc(-c3ccncc3)cc(-c3ccccc3)c2c1	0.8	17	0.6	-0.17	36	·	·	·	·
CCC(=O)Nc1cc2c(cc1C(=O)CC)OCCO2	0.7	33	0.7	-2.5	32	14*	12916*	1684	+
N#Cc1c(-c2ccco2)cc(-c2cccnc2)nc1N	0.7	30	0.9	0.15	12	8.3*	14352*	1676	+
CCCCC(=O)Nc1sc2c(c1C(=O)OCC)CCC(C=O)=C2Cl	1	2	0.9	1.3	10	·	·	·	·
CC(C)(C)NCc1ccccc1OCc1cccs1	1.1	-8	1	0.12	2	·	·	·	·
CC1(C)Cc2c(C#N)c(NC3CCCCC3)nc(-c3ccco3)c2CO1	0.9	6	0.4	1.4	60*	3.4*	8368*	1616	i
CCCN(CCC)C(=S)NC(=O)c1ccc(Cl)cc1Cl	0.5	47	0.8	-0.1	19	·	·	·	·
Cc1nc(Oc2ccc(Cl)cc2)c2oc3ccccc3c2n1	1	0	1	-0.042	-1	·	·	·	·
CCOc1cccc2cc(C(=O)Nc3cc(C)on3)c(=O)oc12	0.9	10	1.2	-0.57	-24	2.6*	4892	1608	i
O=C1CCC/C1=c1\s/c(=C\c2cccnc2)c(=O)n1-c1ccccc1	0.7	28	0.9	-0.0018	12	·	·	·	·
CCCNC(=O)C1(CC2CC(c3ccccc3)=NO2)CCN(C(=O)CCCCCBr)CC1 (stereo unspecified)	·	·	·	0.023	·	·	·	·	·
COc1ccccc1CN1C(=O)CN(C2CCCC2)C(=O)C1c1ccc(F)cc1 (stereo unspecified)	0.8	21	0.8	0.5	24	-0.24	·	·	·
Cc1cc(=O)oc2cc(OCC(=O)OCc3nnc(-c4ccccc4)o3)ccc12	0.9	5	1.5	0.023	-46	0.62	·	·	·
Cn1cnc2c1c(=O)n(Cc1ccc(F)cc1Cl)c(=O)n2C	0.8	22	1.1	-1.2	-6	4*	6528*	1544	i
Cc1nn2c3ccccc3nc2n(Cc2ccccc2)c1=O	·	·	·	·	·	1.7	·	·	·
CCCN1C2=NS(=O)(=O)CCN2c2ccccc21	1	-1	1.2	-0.27	-21	8.4*	20272*	2056	+
CCOc1nc(NCCc2ccc(OC)c(OC)c2)nc(NC(C)(C)CO)n1	0.8	18	1.1	0.015	-6	3.2*	9808*	1608	i
Cc1ccc(Cn2c(CCNc3nc(-c4ccc(Cl)c([N+](=O)[O-])c4)cs3)nc3cc(C(=O)NCCCO)ccc32)cc1	·	·	·	0.035	·	·	·	·	·
O=C(O)C1CCCCC1C(=O)Nc1ccc(F)cc1F (stereo unspecified)	1	-4	1	0.17	-1	·	·	·	·
CCOC(=O)c1c(-c2ccncc2)csc1N	0.5	49	0.3	0.81	66*	6.8*	14984*	1720	i
SMILES	CYP2C19 act	CYP2C19 inhib	CYP2C9 act	DAT uptake mod	CYP2C9 inh	D1 allo mod	D1 mod confirm	D1 ag no DA	Isoprot counter
CCOC(=O)Cc1csc(NC(=O)C(C)(C)CC)n1	0.9	14	0.6	-0.17	43	·	·	·	·
CCn1c(=O)c2cc(S(=O)(=O)NC3CCCCC3)ccc2n(CC)c1=O	0.5	49	0.5	-1.1	53*	4.2*	6924*	1232	i
O=[N+]([O-])c1cc(-c2n[nH]c(-c3ccccc3)n2)cc([N+](=O)[O-])c1	1	1	0.9	0.43	11	·	·	·	·
CCCCCSc1nc2c(c(=O)[nH]c(=O)n2C)n1CCc1ccccc1	1	0	1	-0.3	-3	·	·	·	·
COc1ccc(N2C(=O)C3CCCN3C2c2ccccc2)cc1Cl (stereo unspecified)	0.8	18	1	-0.52	-1	2.8*	5744*	1680	i
O=C1COc2ccc(-c3csc(=Nc4ccc(OC(F)F)cc4)n3CC3CCCO3)cc2N1 (stereo unspecified)	0.8	24	0.7	1.2	27	·	·	·	·
O=C(CSc1nnc(COc2ccc(F)cc2)o1)N1c2ccccc2CCc2ccccc21	0.2	83*	0	-0.41	96*	4*	13460*	1676	i
CSc1ccccc1NC(=O)c1onc(C)c1Cl	1	-2	1.5	-0.33	-47	1.6*	7308*	1580	i
O=C(NCc1ccco1)c1ccc(COCC(F)(F)F)cc1	0.9	9	0.8	-0.03	16	-0.94	·	·	·
COc1ccc(-c2noc(CSc3nnc(-c4ccncc4)n3-c3ccc(F)cc3)n2)cc1OC	0.4	59*	0.8	1.4	23	4.6*	10824*	1596	i
Cc1cccc(Nc2nc(N)nc(CN3CCC(C)CC3)n2)c1C	·	·	·	-0.42	·	0.17	·	·	·
O=C(CN(C(=O)CSc1nnc(COc2ccccc2)o1)c1ccc(F)cc1)NC1CCCCC1	0.9	10	0.7	-0.37	30	3.2*	5428	1512	i
Cc1ccc2c(c1)cc(CN(Cc1ccco1)S(=O)(=O)c1ccccc1)c1nnnn12	0.9	11	0.9	-0.074	11	1.8	·	·	·
CC(C)NC(=O)CSc1nncn1-c1ccccc1	1.1	-7	1.1	0.82	-7	-0.62	·	·	·
c1ccc2c(c1)OCC(c1csc3ncnc(N4CCOCC4)c13)O2 (stereo unspecified)	0.2	78*	0.5	-0.058	50*	3.8*	5072	1584	+
N#Cc1c(-c2ccccc2)cc(C2CC2)nc1N	0.2	80*	1.6	-0.0069	-60	25*	29052*	1688	+
CCn1ccc(C(=O)Nc2ccc(N(C)C(C)=O)cc2)n1	1.1	-11	1.1	0.081	-10	2.4*	5156	1532	i
